# Data from PubChem BioAssay.
# Values without a mark were called inactive. The source made the active and inactive calls.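 The calls were made as follows, unless noted: active = normalized viability below 100% at a tested concentration; inactive = the rest.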 Positions of bridges follow the written chain, without caps; N, C: chain ends. Non-standard residues stand in square brackets, D forms with d. Residues, ends and D or L forms follow the SMILES beside them. ξ: configuration not given here. *: point of attachment. Heptanoyl(5-Me) = CCC(C)CCCC(=O)*; ξThr(3R) = C[C@@H](O)C(N)C(=O)O; dDab = NCC[C@@H](N)C(=O)O; Dab = NCC[C@H](N)C(=O)O
# Tests used:
# [1] = molecular target: NAD(+) hydrolase SARM1 (Homo sapiens) (UniProt Q6SZW1); assay: blocking NAD cleavage by SARM1 SAM-TIR – cell lysate, NAD-Glo luminescence (AID 1508614;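 active = compound whose remaining NAD level is above about 45 nM, limit read from the data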;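 also: higher remaining NAD means stronger inhibition of SARM1 NADase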); details: SAM-TIR HEK293T lysate NADase, at 1 µM, hits give high values
# NAD(+) hydrolase SARM1 (Homo sapiens), sequence (Q6SZW1 whole entry, looked up): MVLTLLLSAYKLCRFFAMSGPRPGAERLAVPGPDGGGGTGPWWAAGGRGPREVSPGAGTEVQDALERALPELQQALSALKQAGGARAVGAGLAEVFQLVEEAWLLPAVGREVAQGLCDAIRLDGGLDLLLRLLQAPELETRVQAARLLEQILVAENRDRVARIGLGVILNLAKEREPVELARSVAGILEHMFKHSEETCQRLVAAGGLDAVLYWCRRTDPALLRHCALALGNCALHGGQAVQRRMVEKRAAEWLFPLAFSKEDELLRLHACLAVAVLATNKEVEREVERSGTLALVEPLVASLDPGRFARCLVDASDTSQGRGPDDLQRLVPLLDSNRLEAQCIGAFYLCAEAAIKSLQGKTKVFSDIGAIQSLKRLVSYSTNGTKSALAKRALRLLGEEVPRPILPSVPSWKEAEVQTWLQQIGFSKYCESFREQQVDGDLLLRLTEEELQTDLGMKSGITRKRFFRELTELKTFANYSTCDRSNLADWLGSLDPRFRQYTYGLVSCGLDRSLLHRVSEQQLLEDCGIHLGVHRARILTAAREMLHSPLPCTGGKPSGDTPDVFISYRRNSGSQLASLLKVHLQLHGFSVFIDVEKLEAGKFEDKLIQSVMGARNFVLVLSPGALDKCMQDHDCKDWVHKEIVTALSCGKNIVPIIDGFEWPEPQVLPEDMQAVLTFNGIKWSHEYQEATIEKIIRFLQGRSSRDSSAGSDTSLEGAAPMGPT
# [2] = drug combination growth inhibition, ovarian cancer – cell-based, oncology-focused library, rucaparib conditional, profiling panel (AID 1508598); details: patient-derived ovarian cancer cells, CellTiter-Glo viability, 144 h, hits give low values
compound,measurement,setting,value
C#C[C@]1(OC(C)=O)CC[C@H]2[C@@H]3CCC4=C/C(=N\O)CC[C@@H]4[C@H]3CC[C@@]21CC,remaining NAD,[1],10 nM
COc1cccc2c1C(=O)c1c(O)c3c(c(O)c1C2=O)C[C@@](O)(C(C)=O)C[C@H]3O[C@H]1C[C@H](N)[C@H](O)[C@H](C)O1,viability,"[2]; at 0.000305 µM, OCI-C5x cells, with rucaparib 10 µM, 100% = cells with rucaparib alone",118%
same,viability,"[2]; at 0.000305 µM, OCI-C5x cells, without rucaparib",110%
same,viability,"[2]; at 0.000305 µM, OCI-P5x cells, with rucaparib 20 µM, 100% = cells with rucaparib alone",110%
same,viability,"[2]; at 0.000305 µM, OCI-P5x cells, without rucaparib",105%
same,viability,"[2]; at 0.00122 µM, OCI-C5x cells, with rucaparib 10 µM, 100% = cells with rucaparib alone",123%
same,viability,"[2]; at 0.00122 µM, OCI-C5x cells, without rucaparib",101%
same,viability,"[2]; at 0.00122 µM, OCI-P5x cells, with rucaparib 20 µM, 100% = cells with rucaparib alone",99.8% (active)
same,viability,"[2]; at 0.00122 µM, OCI-P5x cells, without rucaparib",101%
same,viability,"[2]; at 0.00488 µM, OCI-C5x cells, with rucaparib 10 µM, 100% = cells with rucaparib alone",125%
same,viability,"[2]; at 0.00488 µM, OCI-C5x cells, without rucaparib",152%
same,viability,"[2]; at 0.00488 µM, OCI-P5x cells, with rucaparib 20 µM, 100% = cells with rucaparib alone",99.2% (active)
same,viability,"[2]; at 0.00488 µM, OCI-P5x cells, without rucaparib",94.6% (active)
same,viability,"[2]; at 0.0195 µM, OCI-C5x cells, with rucaparib 10 µM, 100% = cells with rucaparib alone",198%
same,viability,"[2]; at 0.0195 µM, OCI-C5x cells, without rucaparib",201%
same,viability,"[2]; at 0.0195 µM, OCI-P5x cells, with rucaparib 20 µM, 100% = cells with rucaparib alone",84.2% (active)
same,viability,"[2]; at 0.0195 µM, OCI-P5x cells, without rucaparib",43% (active)
same,viability,"[2]; at 0.0781 µM, OCI-C5x cells, with rucaparib 10 µM, 100% = cells with rucaparib alone",180%
same,viability,"[2]; at 0.0781 µM, OCI-C5x cells, without rucaparib",105%
same,viability,"[2]; at 0.0781 µM, OCI-P5x cells, with rucaparib 20 µM, 100% = cells with rucaparib alone",74.4% (active)
same,viability,"[2]; at 0.0781 µM, OCI-P5x cells, without rucaparib",26.5% (active)
same,viability,"[2]; at 0.313 µM, OCI-C5x cells, with rucaparib 10 µM, 100% = cells with rucaparib alone",101%
same,viability,"[2]; at 0.313 µM, OCI-C5x cells, without rucaparib",5.28% (active)
same,viability,"[2]; at 0.313 µM, OCI-P5x cells, with rucaparib 20 µM, 100% = cells with rucaparib alone",25.9% (active)
same,viability,"[2]; at 0.313 µM, OCI-P5x cells, without rucaparib",10.5% (active)
same,viability,"[2]; at 1.25 µM, OCI-C5x cells, with rucaparib 10 µM, 100% = cells with rucaparib alone",2.76% (active)
same,viability,"[2]; at 1.25 µM, OCI-C5x cells, without rucaparib",1.21% (active)
same,viability,"[2]; at 1.25 µM, OCI-P5x cells, with rucaparib 20 µM, 100% = cells with rucaparib alone",15.7% (active)
same,viability,"[2]; at 1.25 µM, OCI-P5x cells, without rucaparib",5.33% (active)
same,viability,"[2]; at 5 µM, OCI-C5x cells, with rucaparib 10 µM, 100% = cells with rucaparib alone",2.96% (active)
same,viability,"[2]; at 5 µM, OCI-C5x cells, without rucaparib",1.85% (active)
same,viability,"[2]; at 5 µM, OCI-P5x cells, with rucaparib 20 µM, 100% = cells with rucaparib alone",4.23% (active)
same,viability,"[2]; at 5 µM, OCI-P5x cells, without rucaparib",3.15% (active)
Cc1ncc(COP(=O)([O-])[O-])c(CN(CCN(CC(=O)[O-])Cc2c(COP(=O)([O-])[O-])cnc(C)c2[O-])CC(=O)[O-])c1[O-].[H+].[H+].[H+].[Mn+2].[Na+].[Na+].[Na+],remaining NAD,[1],10 nM
CCC(=O)Oc1ccc2c(c1)CC[C@@H]1[C@@H]2CC[C@]2(C)[C@@H](OC(=O)CC)CC[C@@H]12,remaining NAD,[1],10 nM
C[C@H]1C[C@H]2[C@@H]3CCC4=CC(=O)C=C[C@]4(C)[C@@]3(F)[C@@H](O)C[C@]2(C)[C@@]1(O)C(=O)COP(=O)(O)O,remaining NAD,[1],10 nM
CCC(C)CCCC(=O)N[C@@H](CCN)C(=O)N[C@H](C(=O)N[C@@H](CCN)C(=O)N[C@H]1CCNC(=O)C([C@@H](C)O)NC(=O)[C@@H](CCN)NC(=O)[C@H](CCN)NC(=O)[C@@H](CC(C)C)NC(=O)[C@@H](CC(C)C)NC(=O)[C@H](CCN)NC1=O)[C@@H](C)O (stereo partly drawn) ({Heptanoyl(5-Me)}-[Dab]T[Dab][Dab][Dab][dL][dL][Dab][dDab][ξThr(3R)]; lactam 4-C),remaining NAD,[1],10 nM
